{"source": "PubChem BioAssay AID1508600", "about": "(Functional Genomics Laboratory (NCATS/FGL), 2020)", "note": "Hit rate of the full screen: of about 53,000 sequences, about 3,700 (7%) were called active.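 Rule for the calls: active = gene knockdowns whose robust z-score for IL-1 alpha signal is at least 2 or at most -2, so actives lie on both sides; inactive = the rest.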 This excerpt belongs to a sample that is enriched for actives."}
{"experiment": "Components of the Cytosolic LPS Sensing Pathway: Gene Identification via Genome-wide siRNA Screen;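 note: robust z of the log signal after scaling to non-targeting control siRNA wells of the plate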", "settings": "RAW264.7 macrophages, IL-1a HTRF, actives lie on both sides, screened at 100 nM (by protocol), cells primed 5 h with Pam3CSK4 first", "method_in_brief": "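Cells (RAW264.7, 1×10^4 per well) were transfected with siRNA at 100 nM and cultured 48h at 37 degrees C. Pam3CSK4 was added for 5 hours; LipidA transfection followed for 24 hour. IL-1a was then measured by HTRF.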"}
{"sequence": "GAUAUCACGGUCAUCUGUCTT against Pde6h", "z-score": "-0.19 (inactive)"}
{"sequence": "GGUGGCAUUAAGGAAAUCATT against Olfr147", "z-score": "-0.0185 (inactive)"}
{"sequence": "GGGACCACCUUGAACACUATT against Slc52a3", "z-score": "1.81 (inactive)"}
{"sequence": "GGCACAAGAGCAAAGGCUUTT against Gmppb", "z-score": "-0.575 (inactive)"}
{"sequence": "CGAUAUCAAGAGUGCAUGATT against Gas6", "z-score": "2.97 (active)"}
{"sequence": "GCCUGAAUAUUGCUAUCACTT against Gpr107", "z-score": "2.35 (active)"}
{"sequence": "GGACUUGAGUCAGCUCAUCTT against Fastk", "z-score": "-1.38 (inactive)"}
{"sequence": "CCAACUGUGAUCAGUGAGCTT against Shank3", "z-score": "-0.387 (inactive)"}
{"sequence": "GGAAACUGGUGCUACAUUATT against Usp10", "z-score": "0.747 (inactive)"}
{"sequence": "GGCGUAUGCAGAAUUCUACTT against Cox6c", "z-score": "-0.0709 (inactive)"}
{"sequence": "GGCCAUGGUUUCAAAAACATT against Rspo2", "z-score": "-1.33 (inactive)"}
{"sequence": "GCCUUGGUACCAUAAUGCATT against Synm", "z-score": "0.224 (inactive)"}
{"sequence": "GGUAGUGGCUUGAACAGGUTT against Vmn1r201", "z-score": "0.115 (inactive)"}
{"sequence": "GGAAGAAAAAUAUGCUUUCTT against Pls3", "z-score": "2.7 (active)"}
{"sequence": "GGCAGACGGUAAUAAACAUTT against Ralgapb", "z-score": "-1.08 (inactive)"}
{"sequence": "GGAAACAACAACUGUCACATT against Defb40", "z-score": "-2.13 (active)"}
{"sequence": "CGAGAUGUUUAUUCAACAUTT against Tcf23", "z-score": "-0.431 (inactive)"}
{"sequence": "GGACAUCGAGCUUCAGAUCTT against Dnm1l", "z-score": "2.68 (active)"}
{"sequence": "GGUGACCUACAAGAUUUGUTT against Csdc2", "z-score": "-0.801 (inactive)"}
{"sequence": "GGUUAUUUCCCUGUUUUCATT against Olfr532", "z-score": "1.5 (inactive)"}
{"sequence": "GGCAUUUAAAACUCAUUGUTT against G6pdx", "z-score": "-1.47 (inactive)"}
{"sequence": "GGUCACGUCAGCAAAGCAATT against B930095G15Rik", "z-score": "-2.73 (active)"}
{"sequence": "GGGUUCCUCAGAGACUGAGTT against Esrra", "z-score": "1.57 (inactive)"}
{"sequence": "GGAUAACUACAGGAAUAAGTT against Spam1", "z-score": "-0.701 (inactive)"}
{"sequence": "GGUUGUUGCGCAAAUUUAATT against Vmn2r7", "z-score": "1.43 (inactive)"}
{"sequence": "GCCCUUGAAGAUUUGAGGUTT against Cops8", "z-score": "0.00555 (inactive)"}
{"sequence": "GCUCAGAUAAUGGCCUACATT against Smarca4", "z-score": "2.28 (active)"}
{"sequence": "GGCUCAAAUACAGGAAAUUTT against Tmem45b", "z-score": "0.498 (inactive)"}
{"sequence": "GCACAUACAGCUUAACAAATT against Nktr", "z-score": "1.27 (inactive)"}
{"sequence": "GGAUAAUGCUCCAUCAUAGTT against Nab1", "z-score": "-0.419 (inactive)"}
{"sequence": "GGAAGAACCCUGCUACAUCTT against Mrpl37", "z-score": "0.764 (inactive)"}
{"sequence": "CGAAGCUCAACAGAUUCCUTT against Prl7a2", "z-score": "-0.278 (inactive)"}
{"sequence": "GGUACUUCUCAUGGAUAAATT against Vps45", "z-score": "-0.234 (inactive)"}
{"sequence": "GGAAAUUUCAGUCGUAGUATT against Mgat4c", "z-score": "0.642 (inactive)"}
{"sequence": "GCCGGAUGAAGGACUUUACTT against Dcc", "z-score": "-1.98 (inactive)"}
{"sequence": "GCCGUGAUCGACUUGAAUATT against U2af1", "z-score": "0.763 (inactive)"}
{"sequence": "GGAAUUCUUUCCAAACUGGTT against Steap1", "z-score": "-0.0141 (inactive)"}
{"sequence": "GCAUACAAUCAUGUAAGAGTT against Adprh", "z-score": "0.0994 (inactive)"}
{"sequence": "GGCAACAUGCGGACAACAUTT against Trim14", "z-score": "-0.42 (inactive)"}
{"sequence": "GGGUAAUGGGCCAGUAUCATT against Fam229b", "z-score": "-2.92 (active)"}
{"sequence": "GGCAGAGAUUGAGAGCAAGTT against Palm", "z-score": "2.28 (active)"}
{"sequence": "GGAAUAUCAGAAUACCAUCTT against Cnpy4", "z-score": "0.89 (inactive)"}
{"sequence": "GGAACGUACAGGAUAAUCUTT against Krt79", "z-score": "4.28 (active)"}
{"sequence": "GGUUAUCAGAGGUUUAGUUTT against Oser1", "z-score": "0.23 (inactive)"}
{"sequence": "GGCCUUUUUGUUUAUGCUATT against Zan", "z-score": "-0.0784 (inactive)"}
{"sequence": "GGGACUUGAGUAGCUGACUTT against Sgta", "z-score": "-1.49 (inactive)"}
{"sequence": "GCAAAUGUCUCGGAAAGAATT against Cdk11b", "z-score": "-2.18 (active)"}
{"sequence": "GGGUUUUGAAAGAGGAAAATT against Osbpl8", "z-score": "1.52 (inactive)"}
{"sequence": "GGAUUGCCCUGUUGUGGUGTT against Snx17", "z-score": "-0.227 (inactive)"}
{"sequence": "GCAGGAUCCUGAAACCAUGTT against Lrrc14", "z-score": "-2.09 (active)"}
{"sequence": "GGUAAUAGGAGAUACUGUGTT against Gzme", "z-score": "0.624 (inactive)"}
{"sequence": "GGAGUACAUGGUGAUGUUGTT against Prss43", "z-score": "-2.6 (active)"}
{"sequence": "GCUGUUACCCUUAUGCAGCTT against Supt7l", "z-score": "0.486 (inactive)"}
{"sequence": "GGAGCUUUCUCAGAGGUGUTT against Camk1g", "z-score": "-1.47 (inactive)"}
{"sequence": "GGCGGUGAAGUCUAAGGCATT against H1f5", "z-score": "1.54 (inactive)"}
{"sequence": "GGAAGUUAAGCAUAGUUUCTT against Flrt3", "z-score": "1.15 (inactive)"}
{"sequence": "GGCAUUUUUCGGAUUGACATT against Mmp27", "z-score": "-0.807 (inactive)"}
{"sequence": "GGAGCAGUGCAUUGAGACCTT against Adcy6", "z-score": "2.34 (active)"}
{"sequence": "GGCAGCUUUCCUAUUGAAUTT against Tex19.1", "z-score": "0.233 (inactive)"}
{"sequence": "GGAAAUUACCUUGAUGAUGTT against Anxa4", "z-score": "-1.59 (inactive)"}
{"sequence": "GCUAAGCGAAGAGUUUAACTT against Dlgap3", "z-score": "0.691 (inactive)"}
{"sequence": "GGCCUCAUGCAGGAACAUUTT against Polr2d", "z-score": "-2.34 (active)"}
{"sequence": "GCUACGUUUACUGACCACATT against Bcat1", "z-score": "1.55 (inactive)"}
{"sequence": "GCAGUCUCCAAUUGAGAUUTT against Car13", "z-score": "-0.0313 (inactive)"}
{"sequence": "GCCACAACAAACCUACGACTT against Xpc", "z-score": "-1.32 (inactive)"}
{"sequence": "GCAGUCUCACCUGAACAGATT against Eppin", "z-score": "0.43 (inactive)"}
{"sequence": "GGAAAUACCCUGAUAGCCATT against Etl4", "z-score": "0.215 (inactive)"}
{"sequence": "CGGAUAUUUACGAACUUACTT against Pitpnb", "z-score": "1.24 (inactive)"}
{"sequence": "GCUCUGCUAACUUACAUCUTT against Mtmr11", "z-score": "1.75 (inactive)"}
